Screening results as filed in PubChem BioAssay.
Sfp PPTase inh = qHTS Assay for Inhibitors of Bacillus subtilis Sfp phosphopantetheinyl transferase (PPTase); Biochemical Sfp PPTase activity, qHTS; Potency, µM, without a hit: largest response in the series, negative = inhibition, most hits filed as inhibitors; 310,000 compounds, 3.5% hits;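 also: the enzyme is Sfp with the accession as filed and its product quenches rhodamine fluorescence; potency is read from the fitted curve at half-maximal effect; 0% = enzyme reaction without inhibitor and -100% = no enzyme wells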
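Buffer: 50 mM Hepes-Na pH 7.6, 10 mM MgCl2, 0.01% Nonidet P-40, 0.01% BSA. Enzyme 15 nM, pre-exposed to compound 15 min; substrates then added and fluorescence change tracked over 30 min.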
Giardia kill = Small Molecules that selectively kill Giardia lamblia: qHTS. Giardia lamblia trophozoite viability. activity change, % at 7.66 µM, hits read low. AID 540267, 2011. 340,000 compounds, 0.15% hits; in the data active = activity change below about -80%; inconclusive = between about -30% and that limit;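 also: parasites exposed to compound for two days anaerobically before the ATP read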
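Media and compound were dispensed first, then trophozoites at 100 cells/well; plates sat 48 hrs at 37 deg C without oxygen before ATP luminescence reagent was added and read after 15-30 min at room temperature.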
Coupling enz = qHTS Assay for Inhibitors of Fructose-1,6-bisphosphate Aldolase from Giardia Lamblia: Coupling assay counterscreen. activity change, negative = inhibition, % at 58.2 µM, hits read low. coupling enzyme system counterscreen, AmpLite Red fluorescence. AID 2472, 2010. 290,000 compounds, 0.67% hits; in the data active = activity change below about -30%
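First, compound is pin-transferred into glyceraldehyde-3-phosphate coupling-enzyme reagent at 57.5 uM final and held 10 min at RT. Next, substrate, coupling system and AmpLite Red are added. After 20 min RT, fluorescence (525/598 nm) is read.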
ELG1 DNA repair = qHTS screen for small molecules that inhibit ELG1-dependent DNA repair in human embryonic kidney (HEK293T) cells expressing luciferase-tagged ELG1 | 330,000 compounds, 2.3% hits | Potency, µM (titrated, usually from 46.1 µM), for inactives: at the top dose activity change, negative = inhibition, usual class: inhibitors | AID 504467, 2011 | HEK293T ELG1-luciferase reporter, luminescence, 16 h; DNA damage induced by 5-fluorouridine; also: potency is read from the fitted curve at half-maximal effect; nearly all actives have a fitted effect of over 55% in size
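Cells (2,000 per well) received 5-fluorouridine plus test compound or DMSO and were incubated 16 hr at 37 °C, 5% CO2. Luciferase activity was read by luminescence 30 min after ONE-Glo addition; signal suppression marked inhibition of damage-induced ELG1 function.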
* marks the source's active call; other numbers are inactive results; ? = inconclusive; . = no result given; ! = not confirmed by another sample. This is a sample that favours compounds with a hit; in the whole collection about 5.5% have one here. Unless noted, calls follow the shape of the dose curve; as a rule, active = well fitted curve in the direction sought with a large enough effect; inconclusive = small, poorly fitted or top-dose-only effect, or another doubt; inactive = no such curve, though single readings can be large; an effect the other way counts as inactive or inconclusive. Unless noted, % is scaled to controls: 0 for no effect and ±100 for the full control effect.

SMILES	Sfp PPTase inh	Giardia kill	Coupling enz	ELG1 DNA repair
O=C(Oc1ccccc1)N1CCC2(CCCN(Cc3ccccc3)C2)CC1	2%	.	4	.
CCCCC/C=C\C/C=C\C/C=C\CCCCC(=O)NCCO	2%	.	0	.
CCCCn1c(O)c(C=NCc2ccc3c(c2)OCO3)c(=O)[nH]c1=O	50µM*	-5	1	?
CCN(CC)C(=O)c1ccc(NC(=O)c2cn(-c3ccccc3)nc2-c2ccc(OC)cc2)cc1	12%	13	.	13µM*
CN(C)c1ccc(NC(=O)CN2C(=O)CN=C(c3ccccc3)c3cc(Cl)ccc32)cc1	79µM*	-7	0	?
CCC(C)(S(=O)(=O)CC)S(=O)(=O)CC	15%	.	.	.
S=C(c1ccc(Cl)cc1)N1CCOCC1	40µM*	-5	5	1%
CCCCNC(=O)c1c(N)n(Cc2ccc3c(c2)OCO3)c2nc3ccccc3nc12	11%	-6	-13	-11%
CC1=CC2/C=C(\C)CCC(O)C(O)/C=C/C(=O)C23C(=O)NC(CC(C)C)C3C1C (stereo unspecified)	16µM*	-28	-1	?
Nc1c(C(=O)NCc2ccco2)c2nc3ccccc3nc2n1CCN1CCOCC1	?	7	-2	?
C=CCN1C(=O)NC(=O)/C(=C\c2ccc(-c3ccccc3[N+](=O)[O-])o2)C1=O	25µM*	6	-2	?
C[C@@H]1OC=C2[C@@H](O)[C@H]3O[C@H]3C(=O)[C@@]23[C@H]1[C@H]1C2=C([C@@H](O)[C@H]4O[C@@H]4C2=O)[C@@H]3O[C@@H]1C	23%	.	-2	.
CC(C)C[C@H](NC(=O)[C@H](Cc1ccccc1)NC(=O)CNC(=O)CNC(=O)[C@@H](N)Cc1ccc(O)cc1)C(=O)N[C@@H](CCCN=C(N)N)C(=O)N[C@@H](CCCCN)C(=O)N[C@@H](Cc1ccc(O)cc1)C(=O)N1CCC[C@H]1C(=O)N[C@@H](CCCCN)C(=O)O	19%	.	.	.
C=C(C)C(=O)CP(=O)(OCC)OCC	-4%	.	5	.
COc1cc2c(cc1O)C[C@H]1NCCc3cc4c(c-2c31)OCO4	-7%	3	-31*	?
CCCCCn1c(N)c(C(=O)NCCN2CCOCC2)c2nc3ccccc3nc21	-27%	10	-8	?
O=C(Cc1ccccc1)N1CCN(Cc2cccc(Br)c2)CC1	50µM*	-14	6	-21%
CCOc1cc(C=C2C(=O)NC(=S)NC2=O)ccc1O	.	10	.	.
CC(C)CN1CC2(CCN(C(=O)Oc3ccccc3)CC2)C1	-6%	.	6	.
CC(O)(CS(=O)(=O)c1ccccc1)C(=O)Nc1ccc(C(F)(F)F)cc1 (stereo unspecified)	-4%	-7	3	3%
Cc1ccc(/C=C2\C(=O)NC(=S)N(c3ccc(F)cc3)C2=O)o1	45µM*	16	0	12%
CS(=N)(=O)CC[C@@H](N)C(=O)O (stereo partly specified)	6%	.	0	.
CCCCC/C=C\C/C=C\C/C=C\C/C=C\CCCC(=O)NCCCl	32µM*	.	0	.
C[C@H]1CN([C@@H](C)CO)C(=O)c2cccc(NC(=O)c3ccc(-c4nccs4)cc3)c2O[C@@H]1CN(C)C(=O)Nc1cccc2ccccc12	.	24	.	?
COc1ccc(OCC(=O)N2CCN(C(C)C)CC2)cc1	-19%	26	0	5%
SMILES	Sfp PPTase inh	Giardia kill	Coupling enz	ELG1 DNA repair
COc1cccc(NP(=O)(Oc2ccc(Cl)cc2)Oc2ccc(Cl)cc2)c1	24%	6	-2	21µM*
O=C1NC(=O)C(=Cc2ccccc2OCCOc2ccc([N+](=O)[O-])cc2)C(=O)N1	50µM*	2	-1	14%
CC(C)[C@@]1(NC(=O)[C@@H]2C=C3c4cccc5[nH]cc(c45)C[C@H]3N(C)C2)O[C@@]2(O)[C@@H]3CCCN3C(=O)[C@H](Cc3ccccc3)N2C1=O	?	.	-40*	-9%
O=C1NC(=S)NC(=O)C1Cc1ccccc1	.	7	.	.
O=C(O)CCn1cc(C=C2C(=O)NC(=S)NC2=O)c(-c2ccccc2)n1	14µM*	4	9	10%
Cc1nn(-c2ccccc2)c(Cl)c1/C=N\NC(=O)c1cnccn1	-12%	-2	0	?
On1ccccc1=S	.	-19	.	?
CN1C(=O)C(=Cc2ccccc2OS(=O)(=O)c2ccccc2)C(=O)N(C)C1=O	35µM*	21	-4	?
O=Cc1cn(Cc2ccccc2F)c2ccccc12	?	-9	6	?
O=C(CN1CCOCC1)c1cccc2ccccc12	40µM*	-2	-1	1%
COc1cc2c(cc1OC)[C@@H]1C(=O)c3ccc4c(c3O[C@@H]1CO2)C[C@H](C(C)C)O4	3%	-24	-18	0.058µM*
CCCCCCCCCCCCCCCC[n+]1ccccc1	50µM*!	-13	0	.
c1csc(CN2CC[C@@]3(CCCNC3)C2)n1	-13%	.	2	.
CCn1nc(/C=C/c2ccccc2)nc2c(=O)n(C)c(=O)nc1-2	?	-94*	1	-3%
Cc1cccc(NP(=O)(Oc2ccccc2F)Oc2ccccc2F)c1	18%	-9	5	18µM*
Cc1ccc(OCCOc2cccc(C=C3C(=O)NC(=O)NC3=O)c2)cc1	63µM*	-1	3	?
O=C1NC(=S)NC(=O)C1=Cc1cccn1-c1ccc(O)cc1	18µM*	-3	0	?
O=P1(Oc2ccccc2)CC=CC(COCc2ccccc2)O1 (stereo unspecified)	12%	9	2	.
Nc1c(C(=O)NCc2ccco2)c2nc3ccccc3nc2n1Cc1ccccc1	45µM*	8	-28	?
CCCCCCn1c(N)c(C(=O)NCCN2CCOCC2)c2nc3ccccc3nc21	-25%	4	-4	?
Cc1ccc(C(c2nnnn2Cc2ccccc2)N2CC=C(c3ccc(F)cc3)CC2)cc1 (stereo unspecified)	-1%	-90*	0	-2%
C=C1C(O)C2OC3(CCC(/C=C/C(C)C4CC(C)=CC5(OC(CC(C)(O)C(=O)O)CCC5O)O4)O3)CCC2OC1C(O)CC(C)C1OC2(CCCCO2)CCC1C (stereo unspecified)	11%	.	0	.
CC(=O)C1=C(O)[C@@H]2[C@@H]3c4c[nH]c5cccc(c45)C[C@@H]3C(C)(C)N2C1=O	-15%	.	2	.
COCCOC(=O)c1c(N)n(Cc2ccccc2)c2nc3ccccc3nc12	-11%	20	-7	18µM*
Cc1nn(Cc2ccccc2)c(C)c1C=C1C(=O)NC(=O)NC1=O	-28%	41	0	28%
O=C(c1ccc(Cl)cc1)N1CCC2(CC1)OCCO2	7%	8	0	1%
